Pf growth 48h: Primary qHTS for delayed death inhibitors of the malarial parasite plastid, 48 hour incubation | AID 504832, 2011 | P. falciparum luciferase growth in erythrocytes, 48 h | actives 5.9% (n = 310,000) | Potency, µM (highest dose often 28.7 µM), usual class: inhibitors
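A one-generation exposure of luciferase-tagged malaria parasites in RPMI 1640/Albumax erythrocyte culture, 37 C and 5% CO2. Inhibition is inferred from decreased luminescence after adding detection reagent.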
HCMV inh: qHTS Assay for inhibitors of the human cytomegalovirus (HCMV) | actives 4.5% (n = 410,000) | HFF cells, HCMV-luciferase reporter, 72 h; active compounds read low | activity change, negative = inhibition, % at 57.5 µM; in the data active means activity change below about -60%; inconclusive means no clear call, values can overlap the other calls; inactive means above about -39%
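Screen run at 2 compound doses on HFFs infected with reporter HCMV, MOI 1 PFU/cell. Luciferase activity from cell lysates at 72 h post infection gave inhibition relative to buffer-only and Salinomycin wells.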
Pf growth 96h: Primary qHTS for delayed death inhibitors of the malarial parasite plastid, 96 hour incubation; P. falciparum luciferase reporter growth, 96 h; Potency, µM (top dose mostly 28.7 µM), most hits filed as inhibitors; actives 6.9% (n = 320,000); AID 504834, 2011
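Two parasite generations (96 h, 37 C, 5% CO2) of compound exposure in infected erythrocytes (0.05% parasitemia, 2% hematocrit). Luciferase-reporter P. falciparum; decreased luminescence indicates inhibited growth, aimed at apicoplast-acting delayed death.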
CHX counter: Cycloheximide Counterscreen for Small Molecule Inhibitors of Shiga Toxin; cell reporter, cycloheximide protein synthesis inhibition counterscreen; max response, %; AID 2314, 2010; actives 12% (n = 300,000); in the data active means max response mostly above about 13%, no sharp cut-off; inactive means mostly below about 14%; further: read at 38.3 µM for the half of the compounds with a filed dose
Shiga inhibitor: A qHTS for Small Molecule Inhibitors of Shiga Toxin. Vero cells, Shiga toxin protein synthesis inhibition reporter. inhibition, % at 38.7 µM. actives 9.2% (n = 290,000). AID 2315, 2010; in the data active means inhibition mostly above about 28%, no sharp cut-off; inactive means mostly below about 43%
Of the large screens only hits and unclear results are named; the others gave an inactive call; ! = repeats disagree. Only some compounds are listed: those with a hit (about 20% of all), similar ones and a draw of the others. Unless noted, the call rests on the fitted dose curve; in most records, active means well fitted inhibition curve with a large enough effect; inconclusive means small, poorly fitted or top-dose-only effect, or another doubt; inactive means no such curve, though single readings can be large or run the other way.

CCN(C1=NS(=O)(=O)c2ccccc21)N(CC)S(=O)(=O)c1ccc(C)cc1	Pf growth 48h inconclusive, HCMV inh -68.7, Pf growth 96h inconclusive
COc1ccc([C@H]2[C@H](C(=O)OC(C)(C)C)N3N=Cc4ccccc4C3C23C(=O)c2ccccc2C3=O)cc1OC (stereo not given in full)	Pf growth 48h 10µM, Pf growth 96h 9.3µM (no result: HCMV inh)
Cc1ccc(-n2c3c(cc(-c4nc(-c5ccc(Cl)cc5)cs4)c2=O)C(=O)CC(C)(C)C3)cc1C	none (no result: Pf growth 48h, Pf growth 96h, CHX counter, Shiga inhibitor)
COc1ccc(C(=O)CN2C(=O)N(c3ccc(C(C)=O)cc3)S(=O)(=O)c3ccccc32)cc1	none (no result: Pf growth 48h, Pf growth 96h, CHX counter, Shiga inhibitor)
CC(C)(C)c1nnc(NC(=S)Nc2ccccc2)s1	CHX counter 37, Shiga inhibitor 115
COc1ccc(S(=O)(=O)N2CCC(C(=O)NCc3ccco3)CC2)cc1	Pf growth 48h 3.3µM, Pf growth 96h inconclusive
Cc1ccccc1CSCC(=O)NC(=O)NCc1ccco1	Pf growth 96h 6.57µM, CHX counter 16.0
O=C(NO)c1ccc(OC(F)F)cc1	Pf growth 48h 10.4µM, Pf growth 96h inconclusive
CCCCCc1nnc(NC(=O)C2COc3ccccc3O2)s1 (stereo not given)	CHX counter 30.5, Shiga inhibitor 38.7
Cc1ccc(NC(=O)CSc2nc(NS(=O)(=O)c3ccc(C)cc3)cc(=O)[nH]2)cc1	Pf growth 48h 5.2µM (no result: Pf growth 96h)
CCC(c1nnnn1Cc1cccs1)N1CCN(C2CCCC2)CC1 (stereo not given)	Pf growth 96h inconclusive
CC12CN3CC(C)(CN(C1)C3c1ccc(OCc3ccccc3)cc1)C2=O (stereo not given)	none (no result: Pf growth 48h, Pf growth 96h, CHX counter, Shiga inhibitor)
COc1cc(CNc2ccc3[nH]c(=O)[nH]c3c2)cc(Cl)c1OCc1ccc(F)cc1	none (no result: Pf growth 48h, Pf growth 96h, CHX counter, Shiga inhibitor)
CC(=O)Oc1cccc(C2=CC(=O)CC(C)(C)C2=O)c1	none (no result: Pf growth 48h, Pf growth 96h, CHX counter, Shiga inhibitor)
O=C(CN1CCN(C(=O)c2ccco2)CC1)Nc1cc(Cl)ccc1Cl	Pf growth 48h 1µM
O=C(/C=C/c1cccc(Cl)c1)N1CCC(Cc2ccccc2)CC1	CHX counter 12.0, Shiga inhibitor 53.6
Cc1ccc(S(=O)(=O)Cn2nnnc2C(CC(C)C)N2CCN(C)CC2)cc1 (stereo not given)	Pf growth 48h inconclusive
Cc1cc2ncn(C(=O)N3CCC(C)CC3)c2cc1C	CHX counter 27.9, Shiga inhibitor 66.7
Nc1c2c(nc3ccn(Cc4ccccc4)c(=O)c13)CCC2	Pf growth 96h 2.9µM (no result: Pf growth 48h)
O=C(CNC(=O)c1cccs1)c1ccc([N+](=O)[O-])cc1	CHX counter 23, Shiga inhibitor 92
CC(C)c1nnc(NC(=O)c2nc(SCc3ccc(F)cc3)ncc2Cl)s1	none (no result: Pf growth 48h, Pf growth 96h, CHX counter, Shiga inhibitor)
COCCCNC(=O)C1CCC(CNS(=O)(=O)c2ccc3c(c2)N(C(C)=O)CCO3)CC1 (stereo not given)	Pf growth 96h inconclusive
Cc1ccc(C2=NNC(c3ccc(Cl)cc3)=Nc3ccccc32)o1	Pf growth 48h 10µM, HCMV inh inconclusive, Pf growth 96h 10µM
COc1ccccc1/C=C(\C#N)c1nc(-c2cc3ccccc3oc2=O)cs1	none (no result: Pf growth 48h, Pf growth 96h, CHX counter, Shiga inhibitor)
O=C(OCc1cc(=O)n2ccsc2n1)C1(c2ccccc2)CC1	HCMV inh -98.4 (no result: Pf growth 48h, Pf growth 96h, CHX counter, Shiga inhibitor)
CCOC(=O)c1c(-c2ccccc2)oc2ccc(N(C(C)=O)S(=O)(=O)c3ccccc3)cc12	none (no result: Pf growth 48h, Pf growth 96h, CHX counter, Shiga inhibitor)
Cc1noc(NS(=O)(=O)c2ccc(NC(=O)C(C)(C)C)cc2)c1C	Pf growth 96h inconclusive
Cc1ccc(C(=O)NCc2ccco2)cc1S(=O)(=O)N1CCCC1	Pf growth 48h 12µM
CCOC(=O)c1c(C)[nH]c(C)c1C(=O)CN1C(=O)NC2(CCC(C)CC2)C1=O (stereo not given)	Pf growth 48h inconclusive (no result: Pf growth 96h)
COc1cccc(C2=NOC(C(=O)N3CCOCC3)C2)c1 (stereo not given)	Pf growth 96h 1.65µM, CHX counter 62.7, Shiga inhibitor 141.4
N#Cc1ccc(C(=O)OCC(=O)N2CCOCC2)cc1	none
Cc1nn(CC(=O)N2CCCCCC2)c(=O)c2cc3occc3n12	HCMV inh -62, Pf growth 96h inconclusive
COCCN(C(=O)C1CC(=O)N(Cc2ccc(C)cc2)C1)c1c(N)n(CC(C)C)c(=O)[nH]c1=O (stereo not given)	Pf growth 48h inconclusive (no result: CHX counter, Shiga inhibitor)
COc1ccc(NC(=O)/C=C/C(=O)O)cc1Cl	none
CC[C@H](C)[C@@H](C(=O)N1CCNCC1)n1cc([C@@H](N)CC(C)C)nn1	Pf growth 48h inconclusive, Pf growth 96h inconclusive
CCn1c2ccccc2c2c3ncc4cccn4c3ccc21	CHX counter 16
C/C=C/c1ccc(OCC(=O)N2CCc3cc(OC)c(OC)cc3C2)c(OC)c1	Pf growth 48h inconclusive, Pf growth 96h inconclusive
COc1ccc(/C=C/c2nc(C#N)c(NC3CCCCC3)o2)cc1OC	none (no result: Pf growth 48h, Pf growth 96h, CHX counter, Shiga inhibitor)
CCc1ccc2[nH]cc(C(=O)OCCOC)c(=O)c2c1	Pf growth 48h 1.5µM, Pf growth 96h 10µM
Cc1cc(NCc2ccco2)nc2cc(O)ccc12	Pf growth 48h 3.3µM, Pf growth 96h 5.2µM
CCc1c(C)nc(N)n2c(SCC(=O)Nc3ccccc3OC)nnc12	Pf growth 96h 10.4µM
Cc1cccc(Cl)c1NC(=O)N1CCN(c2ccnc3cc(Cl)ccc23)CC1	Pf growth 48h inconclusive, HCMV inh -65, Pf growth 96h inconclusive
Oc1ccc(/C=N/Nc2ccnc3cc(Cl)ccc23)cc1O	Pf growth 48h 0.66µM, HCMV inh -60, Pf growth 96h 0.74µM
NC(=O)NOCc1ccc(Cl)cc1Cl	none
CCOC(=O)[C@H]1[C@H]2COc3ccc(C)cc3[C@@H]2N2C(=O)c3cc(C)ccc3NC(=O)[C@@]12C	none (no result: Pf growth 48h, Pf growth 96h, CHX counter, Shiga inhibitor)
Cc1ccc(C)c(S(=O)(=O)NC(C)C(=O)Nc2ccc(-c3nc4ccccc4s3)cc2)c1 (stereo not given)	CHX counter 53, Shiga inhibitor 83
COc1cc(NC(=S)Nc2ccc(N(C)C(C)=O)cc2)cc(OC)c1	none
CCC1(C)NC(=O)N(/N=C/c2cc(OC)c(O)c(OC)c2)C1=O (stereo not given)	none
CCN(Cc1ccncc1)C(=O)CC1C(=O)NCCN1Cc1ccc(F)c(F)c1 (stereo not given)	HCMV inh -78, Pf growth 96h inconclusive
Cc1cccc(C)c1NC(=O)C1C2C=CC(C2)C1C(=O)NCc1ccccn1 (stereo not given)	none (no result: Pf growth 96h)
CS(=O)(=O)N1CCN(c2ccc(C(=O)N3CCOCC3)cc2[N+](=O)[O-])CC1	none
O=C(Cc1ccccc1)Nc1nc(-c2cccs2)cs1	CHX counter 43, Shiga inhibitor 105 (no result: Pf growth 96h)
Cc1ccc(-c2cc(C(F)(F)F)nn2-c2ccc(S(N)(=O)=O)cc2)cc1	Pf growth 48h 15µM, Pf growth 96h 5.9µM
CC(=O)NC(CC(=O)NNC(=O)COc1c(C)cccc1C)c1ccccc1 (stereo not given)	none (no result: Pf growth 48h, Pf growth 96h, CHX counter, Shiga inhibitor)
N#C/C(=C\c1cccc([N+](=O)[O-])c1)C(=O)NCc1cccnc1	Pf growth 96h 6.6µM

Bioassay records as filed in PubChem.
